Experimental data from PubChem BioAssay (NCI).
The panel holds about 79,000 compounds, 15% with a hit somewhere; the sample as a whole holds those more often. Unmarked numbers belong to inactive results. Activity calls are given as the source filed them. No stated cut-off is given here; in the data, active means growth inhibition above about 70%; inactive means the rest.

Tests used:
[1] = NCI Yeast Anticancer Drug Screen. Data for the rad50 strain (AID 155);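 further: 0% = growth of vehicle-only cultures of the same strain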; settings: S. cerevisiae rad50 strain growth inhibition, active compounds read high
Summary of the method: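 Inhibition values express reduced yeast growth in compound-treated cultures relative to vehicle-treated controls.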

[2] = NCI Yeast Anticancer Drug Screen. Data for the mec2-1 strain (AID 157); settings: S. cerevisiae mec2-1 strain, active compounds read high
Summary of the method: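 Each compound was tested on mec2-1 yeast, a strain altered in DNA damage repair or cell cycle control. Growth inhibition is reported relative to vehicle.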

[3] = NCI Yeast Anticancer Drug Screen. Data for the sgs1 mgt1 strain (AID 161);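 further: 0% = growth of cultures given vehicle only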; settings: S. cerevisiae sgs1 mgt1 strain, active compounds read high
Summary of the method: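 Test agents were incubated with a DNA-repair-mutant yeast strain. Growth was then read and compared against vehicle-treated controls.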

[4] = NCI Yeast Anticancer Drug Screen. Data for the cln2 rad14 strain (AID 165);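 further: 0% = growth equal to vehicle treated cultures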; settings: S. cerevisiae cln2 rad14 strain, active compounds read high
Summary of the method: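 Test compounds were added to cln2 rad14 yeast cultures; inhibition of growth was then determined by comparison with vehicle treatment.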

[5] = NCI Yeast Anticancer Drug Screen. Data for the bub3 strain (AID 167); settings: S. cerevisiae bub3 mutant strain, active compounds read high
Summary of the method: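 Steps: expose the mutant yeast strain to compound; grow alongside vehicle-treated cultures; measure growth; express inhibition against the vehicle cultures.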

[6] = NCI Yeast Anticancer Drug Screen. Data for the mlh1 rad18 strain (AID 175); settings: S. cerevisiae mlh1 rad18 strain growth inhibition, active compounds read high
Summary of the method: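 Inhibition values reflect reduced growth of mutant yeast versus vehicle-treated controls following compound exposure; the mutations affect DNA damage repair.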

[7] = at 5.0 µM (retest, dose inferred, filed as 0.5)
[8] = at 50.0 µM (retest, dose inferred, filed as 5.0)

| SMILES | growth inhibition [1, 7] | growth inhibition [1, 8] | growth inhibition ([1]; at 50.0 µM) | growth inhibition [2, 7] | growth inhibition [2, 8] | growth inhibition ([2]; at 50.0 µM) | growth inhibition [3, 7] | growth inhibition [3, 8] | growth inhibition ([3]; at 50.0 µM) | growth inhibition [4, 7] | growth inhibition [4, 8] | growth inhibition ([4]; at 50.0 µM) | growth inhibition [5, 7] | growth inhibition [5, 8] | growth inhibition ([5]; at 50.0 µM) | growth inhibition [6, 7] | growth inhibition [6, 8] | growth inhibition ([6]; at 50.0 µM) |
| --- | --- | --- | --- | --- | --- | --- | --- | --- | --- | --- | --- | --- | --- | --- | --- | --- | --- | --- |
| ClC(CN1CCCCC1)C(Cl)c1ccccc1 (configuration not stated) | 6% | 28% | 46.6% | 2% | 21% | 4.8% | 5% | 53% | 62% | 7% | 37% | 53% | 6% | 58% | 51.9% | 16% | 57% | 35.1% |
| COC1OC(OC)[CH]([Hg][Cl])C1OC (configuration not stated) | 99% (active) | 99% (active) | 99.5% (active) | 99% (active) | 100% (active) | 99.7% (active) | 99% (active) | 99% (active) | 99.4% (active) | 99% (active) | 99% (active) | 98.5% (active) | 100% (active) | 99% (active) | 99.2% (active) | 99% (active) | 99% (active) | 99.4% (active) |
| C/C(=N\N=C(/[Se])N1CCC(C)CC1)c1ccccn1 | 27% | 94% (active) | 94.5% (active) | 24% | 91% (active) | 96% (active) | 9% | 71% (active) | 99.2% (active) | 4% | -9% | 47% | 6% | 20% | 84.5% (active) | 4% | 76% (active) | 98% (active) |
| O=[N+]([O-])c1ccc(CS(=O)(=O)C(Cl)(Cl)Cl)o1 | 39% | 99% (active) | 95.5% (active) | 25% | 100% (active) | 98.5% (active) | 16% | 99% (active) | 97.5% (active) | 3% | 99% (active) | 94% (active) | 8% | 98% (active) | 90.3% (active) | 18% | 99% (active) | 98.8% (active) |
| O=C(O)c1ccc([Se][Se]c2ccc(C(=O)O)cc2)cc1 | 63% | 97% (active) | 89.9% (active) | 39% | 98% (active) | 92.8% (active) | 58% | 99% (active) | 93.3% (active) | 33% | 94% (active) | 91.5% (active) | 41% | 99% (active) | 91.2% (active) | 67% | 97% (active) | 91.1% (active) |
| CC(C)c1ccc(C(c2c(O)c3ccccc3oc2=O)c2c(O)c3ccccc3oc2=O)cc1 | 3% | 91% (active) | 98.5% (active) | -5% | 95% (active) | 97.9% (active) | -10% | 95% (active) | 98.7% (active) | -4% | 98% (active) | 99.3% (active) | -9% | 92% (active) | 98.6% (active) | -11% | 97% (active) | 98.4% (active) |
| CC1=C(O)C(=O)C=C2C1=CC=C1[C@@]2(C)CC[C@@]2(C)[C@@H]3C[C@](C)(C(=O)O)CC[C@]3(C)CC[C@]12C | 65% | 96% (active) | 90% (active) | 74% (active) | 98% (active) | 93.5% (active) | 83% (active) | 99% (active) | 93.6% (active) | 92% (active) | 98% (active) | 91% (active) | 95% (active) | 99% (active) | 92.5% (active) | 74% (active) | 97% (active) | 84% (active) |
| CC(=O)OC[C@]12C[C@H](OC(=O)CC(C)C)C(C)=C[C@H]1OC1[C@H](O)[C@@H](OC(C)=O)[C@@]2(C)[C@@]12CO2 | 97% (active) | 98% (active) | 92.8% (active) | 98% (active) | 99% (active) | 94.4% (active) | 99% (active) | 99% (active) | 93.8% (active) | 97% (active) | 98% (active) | 91.8% (active) | 98% (active) | 99% (active) | 92.2% (active) | 97% (active) | 98% (active) | 92.6% (active) |
| O=C1C=CC(=O)C(Br)C1Br (configuration not stated) | -20% | 34% | 26.1% | -8% | 57% | 35.3% | -7% | 66% | 46.3% | 2% | 10% | 19.1% | -1% | 52% | 71.2% (active) | 35% | 57% | 66.2% |
| O=P(c1cccc(C(F)(F)F)c1)(c1cccc(C(F)(F)F)c1)c1cccc(C(F)(F)F)c1.O=P(c1cccc(C(F)(F)F)c1)(c1cccc(C(F)(F)F)c1)c1cccc(C(F)(F)F)c1.[Cl][Sn]([Cl])([Cl])[Cl] | 3% | 79% (active) | 31.7% | 3% | 83% (active) | 18.5% | 3% | 79% (active) | -5.9% | -10% | 73% (active) | 62.8% | 4% | 89% (active) | 48.8% | 9% | 81% (active) | 61.1% |
| O=c1c2ccccc2[nH]c(=S)n1-c1cccc(C(F)(F)F)c1 | 65% | 69% | 72.2% (active) | 49% | 59% | 76.3% (active) | 55% | 59% | 77% (active) | 52% | 48% | 61.7% | 71% (active) | 77% (active) | 77.7% (active) | 79% (active) | 81% (active) | 69.2% |
| c1ccc(C(c2ccccc2)c2cccnc2)cc1 | 61% | 97% (active) | 89.2% (active) | 59% | 98% (active) | 91.2% (active) | 16% | 98% (active) | 91.6% (active) | 55% | 97% (active) | 88.9% (active) | 52% | 98% (active) | 91.7% (active) | 54% | 100% (active) | 90.8% (active) |
| CC(=O)C(CN(CC(C)C)CC(C)C)C(c1ccccc1)c1c(O)c2ccccc2oc1=O (configuration not stated) | 0% | 0% | 80.1% (active) | -12% | -12% | 73.7% (active) | -2% | -2% | 85% (active) | -10% | -10% | 83.2% (active) | -1% | -1% | 78.8% (active) | 7% | 7% | 81.9% (active) |
| C[N+](C)(C)CC1CCCC(C[N+](C)(C)C)C1O (configuration not stated) | 2% | 65% | 92.3% (active) | -3% | 46% | 43.4% | 0% | 81% (active) | 76% (active) | -5% | 39% | 6.5% | -4% | 70% (active) | 67.7% | 0% | 80% (active) | 95.2% (active) |
| O=P(c1ccccc1)(c1ccccc1)c1ccccc1.[Cl][Sn]([c]1ccccc1)([c]1ccccc1)[c]1ccccc1 | 99% (active) | 98% (active) | 99.6% (active) | 97% (active) | 98% (active) | 99.7% (active) | 99% (active) | 99% (active) | 99.7% (active) | 99% (active) | 98% (active) | 99.1% (active) | 99% (active) | 98% (active) | 99.3% (active) | 99% (active) | 99% (active) | 99.5% (active) |
| N#CN(Cc1ccccc1)C(c1ccccc1)(c1ccccc1)c1ccccc1.[I][Sn]([c]1ccccc1)([c]1ccccc1)[c]1ccccc1 | 99% (active) | 96% (active) | 98.8% (active) | 100% (active) | 98% (active) | 98.8% (active) | 100% (active) | 98% (active) | 99.5% (active) | 99% (active) | 94% (active) | 98.2% (active) | 99% (active) | 95% (active) | 97.7% (active) | 99% (active) | 96% (active) | 97% (active) |
| S=C=NC/C(Cl)=C/Cl | 43% | 48% | 71.9% (active) | 49% | 45% | 53.5% | 14% | 89% (active) | 72.5% (active) | 56% | 71% (active) | 56.9% | 35% | 91% (active) | 69.2% | 38% | 46% | 70.5% (active) |
| C/C1=C\[C@H](C)C[C@H](C)OC(=O)C[C@H](c2ccc(O)cc2)NC(=O)[C@@H](Cc2c(Br)[nH]c3ccccc23)N(C)C(=O)[C@H](C)NC(=O)[C@@H](C)C1 | 67% | 98% (active) | 84.8% (active) | 88% (active) | 99% (active) | 81.3% (active) | 98% (active) | 99% (active) | 88.7% (active) | 97% (active) | 99% (active) | 81.5% (active) | 99% (active) | 99% (active) | 77.1% (active) | 82% (active) | 98% (active) | 80% (active) |
| COc1ccccc1[As]=[As]c1ccccc1OC (configuration not stated) | 30% | 99% (active) | 99.5% (active) | 20% | 99% (active) | 99.5% (active) | 48% | 99% (active) | 99.4% (active) | 34% | 99% (active) | 98.3% (active) | 85% (active) | 99% (active) | 99.3% (active) | 75% (active) | 99% (active) | 99.3% (active) |
